This is part of a sample that, as a whole, favours compounds with a hit. Of some 83,000 tested, about 20% had one in any assay.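 A percent growth of 40 corresponds to 60% growth inhibition; 0 means no net growth; -100 means all cells died. Active threshold: below 10.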 Values without a mark were called inactive. Active and inactive are the calls of the source.
Legend:
Assay in all cases: NCI-60 one-dose screen, 48 h (100 = growth as untreated, 0 = no growth, -100 = all killed)
Details in all cases: 10 µM unless noted
NCI-H23 lung = test system: NCI-H23 lung
NCI-H226 lung = test system: NCI-H226 lung
NCI-H322M lung = test system: NCI-H322M lung
HOP-62 NSCLC = test system: HOP-62 NSCLC
NCI-H460 lung = test system: NCI-H460 lung
HOP-92 NSCLC = test system: HOP-92 NSCLC
NCI-H522 lung = test system: NCI-H522 lung
A549/ATCC NSCLC = test system: A549/ATCC NSCLC
786-0 renal = test system: 786-0 renal
COLO 205 colon = test system: COLO 205 colon
DU-145 prostate = test system: DU-145 prostate
K-562 leukemia = test system: K-562 leukemia
MALME-3M melanoma = test system: MALME-3M melanoma
MDA-MB-231 breast = test system: MDA-MB-231 breast
RXF 393 renal = test system: RXF 393 renal
SF-268 CNS = test system: SF-268 CNS
SF-295 CNS = test system: SF-295 CNS
SF-539 CNS = test system: SF-539 CNS
UACC-257 melanoma = test system: UACC-257 melanoma
M14 melanoma = test system: M14 melanoma

SMILES | growth (NCI-H23 lung) | growth (NCI-H226 lung) | growth (NCI-H322M lung) | growth (HOP-62 NSCLC) | growth (NCI-H460 lung) | growth (HOP-92 NSCLC) | growth (NCI-H522 lung) | growth (A549/ATCC NSCLC) | growth (786-0 renal) | growth (COLO 205 colon) | growth (DU-145 prostate) | growth (K-562 leukemia) | growth (MALME-3M melanoma) | growth (MDA-MB-231 breast) | growth (RXF 393 renal) | growth (SF-268 CNS) | growth (SF-295 CNS) | growth (SF-539 CNS) | growth (UACC-257 melanoma) | growth (M14 melanoma)
COc1ccc(Nc2ncccc2C(=O)NCc2cn(Cc3cccc(Oc4ccccc4)c3)nn2)c(OC)c1 | 37.5% | 73.5% | 56.1% | 41.7% | 7.15% (active) | 62% | 11.6% | 39% | 34% | 4.54% (active) | 4.02% (active) | 21.3% | 46.4% | 23.9% | 6.03% (active) | 36.6% | 7.69% (active) | 5.94% (active) | 85.5% | 14.2%
N/C(=N\C(N)=N\c1nc2ccccc2s1)c1cccc(Br)c1 | 77% | 71.6% | 81% | -0.459% (active) | 76.4% | 96.7% | 80% | -40.6% (active) | 98.4% | 115% | 99.1% | 73.6% | 101% | 73.4% | 95.5% | 101% | 76% | 98.6% | 103% | 82%
C/C=C/C1=CN2C(=O)c3cc(OC4OC(C)C(NC)C(C)(O)C4O)c(C)cc3N=C[C@@H]2C1 (stereo not given in full) | -31.7% (active) | 6.1% (active) | -20.1% (active) | -8.97% (active) | -18.4% (active) | 2.06% (active) | -12.7% (active) | 7.17% (active) | 0.564% (active) | -42.4% (active) | -18.6% (active) | 5.83% (active) | -43% (active) | 15.7% | -44.9% (active) | -28.8% (active) | -23.1% (active) | -44.9% (active) | -1.62% (active) | -60.5% (active)
c1ccc(-c2nnc(-c3ccccn3)s2)nc1 | 79.6% | 96.8% | 117% | 80.4% | 102% | 89.7% | 96.1% | 102% | 78.9% | 109% | 110% | 93.9% | 86.3% | 95.1% | 109% | 95.4% | 100% | 99.8% | 96% | 82.8%
Cc1ccc(S(=O)(=O)c2nc(-c3ccccc3)oc2S(C)(=O)=O)cc1 | 76.3% | 90.5% | 106% | 80.7% | 80% | -27.4% (active) | -84.4% (active) | 85.6% | -16.5% (active) | -76.6% (active) | 30.4% | 2.49% (active) | -77.8% (active) | 13.6% | 10.4% | 68.6% | 89.4% | -23.1% (active) | 74.8% | 17.8%
CC(C)CSc1nc(NN)c(C#N)c(-c2ccccc2)n1 | 99.7% | 89.1% | 89.5% | 94.1% | 97.4% | 108% | 88.2% | 105% | 98.4% | 111% | 103% | 94.5% | 118% | 107% | 90.1% | 84.6% | 88.1% | 94.5% | 110% | 107%
CCOC(=O)CC(=O)OC | 106% | 101% | 111% | 102% | 101% | 96.4% | 90.2% | 101% | 101% | 101% | 118% | 103% | 114% | 121% | 114% | 111% | 110% | 95.7% | 96.9% | 96.1%
C=C1CCC2C3(C)COC(c4ccccc4)OC3CCC2(C)C1/C=C/C1=CCOC1=O (stereo not given) | 74.6% | 85.8% | 64.3% | 113% | 93.6% | 68.4% | 63.6% | 43.5% | 94.3% | 17.4% | 14.9% | 32.4% | 105% | 89.7% | -14.6% (active) | 73.2% | 105% | 63.6% | 65.9% | 53.4%
CCOC(=O)C1C(=O)C=C(c2ccc(OC)cc2)CC1c1sc(N(C)Cc2ccccc2)nc1Cl (stereo not given) | 77.7% | 82.6% | 76.1% | 81.6% | 82.8% | 29.8% | 68.7% | 82% | 84.6% | 108% | 91.5% | 68.4% | 93.4% | 68.3% | 93.9% | 74.4% | 83.6% | 84.7% | 91.2% | 87.6%
CC(=O)Nc1scc[n+]1Cc1ccccc1 | 88% | 106% | 131% | 105% | 112% | 99.2% | 103% | 104% | 102% | 111% | 118% | 99.1% | 130% | 115% | 98.3% | 110% | 105% | 104% | 107% | 98.5%
COc1ccc(-c2c(N)n[nH]c2-c2cc(OC)c(OC)c(OC)c2)cc1 | 36.9% | 82.7% | 43.9% | 41.1% | 6.89% (active) | 70.1% | -21.3% (active) | 25.9% | 33.7% | 4.54% (active) | 11% | 19.3% | 39.3% | 28% | -1.72% (active) | 34.9% | 12.8% | 1.66% (active) | 59.2% | 5.82% (active)
CC1CCC(C)N(C)C1 (stereo not given) | 104% | 101% | 100% | 107% | 109% | 84.4% | 104% | 103% | 94.4% | 110% | 122% | 98.9% | 101% | 98.2% | 100% | 108% | 116% | 103% | 105% | 96.8%
Cc1cc(N)n(S(=O)(=O)c2oc(-c3ccccc3)nc2C#N)n1 | 90.3% | 89.6% | 98.4% | 95% | 106% | 91.5% | 24.4% | 95.3% | 90.1% | -34% (active) | 103% | 7.1% (active) | -49% (active) | 94.1% | 92.3% | 103% | 101% | 108% | 101% | 84.5%
Brc1ccc(-c2[nH]ncc2-c2c[nH]c3ccccc23)cc1 | 92.5% | 92.8% | 99.7% | 111% | 98.1% | 63.2% | 107% | 93.6% | 102% | 109% | 108% | 88.4% | 90.6% | 67.7% | 103% | 89% | 96.2% | 93.3% | 91.6% | 89.7%
C=C1CCC2C3(C)COC(C)(C)OC3CCC2(C)C1C/C=C1/C(=O)OCC1Oc1ccccc1OC (stereo not given) | 92.2% | 79.7% | 96.6% | 105% | 102% | 116% | 17.5% | 97.7% | 99.9% | 102% | 78.9% | 21.7% | 112% | 103% | 93.3% | 99.7% | 101% | 83% | 85.3% | 72.3%

Reference: PubChem BioAssay (NCI)
